In the library only some 3.1% were active in any assay of this set; here they are far more common.
GSIS activator: GLuc luminescence reporter in INS-1E cells, primary screen for activators of glucose-dependent secretion of insulin; activation, % at 16.6 µM; AID 743287; 370,000 tested, 0.61% active; INS-1E GLuc reporter insulin secretion, 2-3 h;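 active means lowest replicate activation of at least 40%, so every replicate reaches that level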;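 further: 0% = median of neutral control wells and 100% = median of IBMX positive control wells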
EWS-Fli inh: EWS/Fli transcriptional activity inhibition. inhibition, % at 12.6 µM. 350,000 tested, 0.67% active. A673 NR0B1-luciferase reporter, viability-normalised;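 active means mean inhibition of at least 50% after viability correction, with every replicate also passing that limit; inconclusive means mean reaches 50% but only one of two replicates passes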;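 further: firefly luciferase signal divided by Alamar Blue viability fluorescence both relative to DMSO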
PAX8 reporter: inhibitors of PAX8 transcriptional activity in RMG-I cells; RMG-I TPO-luciferase reporter, SteadyGlo, 24 h; inhibition, % at 12.6 µM; 360,000 tested, 1.2% active;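 active means mean replicate inhibition at least 60% with every replicate also reaching 60%; inconclusive means only one of the two criteria is met; inactive means mean below 60% and not all replicates reaching 60%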;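 further: luciferase light reporting Pax8 driven TPO promoter activity; plate controls were median of neutral control wells for no effect and mitoxantrone controls for full effect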
HIV Env fusion: HIV envelope-mediated fusion inhibition; HeLa-JRFL Env/CEM21 cell fusion, luciferase; inhibition, % at 12.3 µM; 360,000 tested, 1.1% active; AID 651610;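 active means mean replicate inhibition score of at least 50 and every replicate individually at or above 50; inconclusive means only one of the two criteria met; inactive means mean below 50 and not all replicates reaching 50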;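 further: 0% = plate neutral controls and 100% = maraviroc near 300 nM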
miR122 inh: inhibitors of miR-122 in Huh7 cells | 340,000 tested, 0.3% active | activation (reporter increase), % at 12.5 µM | Huh7 miR-122 Renilla luciferase sensor, 48 h; neutral wells = 0, positive control = 100;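 active means mean replicate activation score at least 90 and every replicate individually at or above 90; inconclusive means only one of the two criteria met; inactive means neither criterion met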;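 further: higher luciferase means less miR-122 activity so hits act as miR-122 inhibitors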
C2C12 statin: protects C2C12 myotubes from simvastatin toxicity; ATP luminescence, 48 h; scaled: DMSO 0, geranylgeraniol control 100; rescue of ATP level, % at 7.49 µM; AID 602340; 330,000 tested, 0.78% active;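 active means mean ATP rescue above about 67%, or every replicate alone reaching that limit, limit read from the data, passing the limit was not always enough; inconclusive means no clear call, values can overlap the other calls; inactive means mean under the limit and some replicate under it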;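 further: myotubes were challenged with 10 µM simvastatin during compound exposure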
* hit, by the source's call; ? = inconclusive; . = not tested or not shown; [ ] = remark or other dose.

SMILES	GSIS activator	EWS-Fli inh	PAX8 reporter	HIV Env fusion	miR122 inh	C2C12 statin
COC(=O)C1(C(=O)OC)C[C@H](c2cccs2)N(Cc2ccccc2OC)[C@@H]1c1ccc(F)cc1	.	7	-4	44	.	.
COc1ccc2c(c1)-c1c(ssc1=S)C(C)(C)N2	.	.	.	62*	12	-27
COc1ccc(-c2cnc3c(c2)C(=O)N([C@@H](C)CO)C[C@@H](C)[C@H](CN(C)C(=O)Cc2ccncc2)O3)cc1	-16	4	14	5[16.7 µM]	-11[16.7 µM]	18
C[C@H]1CN([C@@H](C)CO)C(=O)c2ccccc2-c2ccccc2CO[C@H]1CN(C)S(=O)(=O)c1cccc(F)c1	-10	-2	-15	53[16.7 µM]	.	.
Cc1ccc(Nc2nc(N)c([N+](=O)[O-])c(NCCO)n2)cc1	7	-18	-8	-4	-2	.
C[C@H](CO)N1C[C@H](C)[C@H](CN(C)Cc2ccc(Cl)c(Cl)c2)OCCCC[C@H](C)Oc2ccc(NC(=O)Nc3ccc(F)cc3)cc2C1=O	9	1	64*	50[16.7 µM]	4[16.7 µM]	.
Cc1cc(C)cc(NS(=O)(=O)c2cc(Br)cnc2N)c1	.	-1	-4	-1	98*	-2
C[C@@H]1CN([C@H](C)CO)C(=O)c2cc(NC(=O)CCC(F)(F)F)ccc2O[C@@H](C)CCCCO[C@@H]1CN(C)Cc1ccc(Cl)c(Cl)c1	-30	-6	81*	11[16.7 µM]	-2[16.7 µM]	.
CCCCCCCCNS(=O)(=O)CCNCCc1ccccc1	109	8	-12	9	3	-6
Cc1cc(C)c2c(CN3CCN(Cc4ccc5c(c4)OCO5)CC3)cc(=O)oc2c1	.	.	.	.	1	150*
C[C@@H]1CN([C@H](C)CO)C(=O)c2cc(NS(=O)(=O)c3ccc(F)cc3)ccc2O[C@@H](C)CCCCO[C@@H]1CN(C)Cc1ccccc1	-21	29	106*	4[16.7 µM]	-4[16.7 µM]	.
CCn1c(N)c(C(=O)N2CCOCC2)sc1=S	19	.	.	.	3	129*
COc1ccc(-c2c(-c3ccccc3)c(C(=O)C(=O)NCCCN(C)C)n3ccc4cc(OC)c(OC)cc4c23)cc1OC	-25	86*	18	10	-38	-12
C[C@H](CO)N1C[C@H](C)[C@H](CN(C)C(=O)Nc2ccc(C(F)(F)F)cc2)Oc2c(NC(=O)Nc3ccc4c(c3)OCO4)cccc2C1=O	-2	-6	.	2[16.7 µM]	-2[16.7 µM]	.
Cc1ccc(C(O)CN2C3=NCCN3c3ccccc32)cc1 (stereo not drawn)	.	.	.	.	-5	121*
CC(C)CC#Cc1ccc2c(c1)O[C@@H](CN(C)CC1CCOCC1)[C@H](C)CN([C@H](C)CO)S2(=O)=O	-1	42	.	28[16.7 µM]	8[16.7 µM]	-91
CSC(=S)NCc1cccnc1	-1	23	64*	9	?	32
Cc1nn(C)cc1NC(=O)C[C@H]1CC[C@H]2[C@@H](COc3ccc(NC(=O)Nc4cccc(Cl)c4)cc3C(=O)N2C)O1	-12	-3	12	.	6[16.7 µM]	-9
COc1ccc(C(Nc2cccc([N+](=O)[O-])c2)P(=O)(OC(C)C)OC(C)C)cc1 (stereo not drawn)	-40	6	8	57*	.	3
COc1ccc(Nc2oc(COc3ccc(Cl)cc3)nc2C#N)cc1	.	.	26	84*	-3	.
C[C@@H]1CCCCO[C@H](CN(C)C(=O)Nc2cccc3ccccc23)[C@@H](C)CN([C@H](C)CO)C(=O)c2cc(NS(=O)(=O)c3cn(C)cn3)ccc2O1	-5	1	1	3[16.7 µM]	-3[16.7 µM]	.
CCCCCC1CC(=O)C=C(C)C1C(=O)OC (stereo not drawn)	3	-8	-9	0	1	0
O=S(=O)(c1ccc(F)cc1)c1nc(-c2ccco2)oc1Nc1ccccc1	1	-14	0	66*	30	23
CN(C)CCCNc1ccc(-c2cc(Nc3cccc(Cl)c3)ncn2)cn1	.	4	21	1	0	0
Cc1cccc(OCCCn2c(=O)sc3ccccc32)c1	-10	.	.	.	-11	-4
SMILES	GSIS activator	EWS-Fli inh	PAX8 reporter	HIV Env fusion	miR122 inh	C2C12 statin
CN1C(=O)c2cc(NC(=O)c3cscn3)ccc2OC[C@@H]2O[C@H](CC(=O)NCc3ccc(Cl)c(Cl)c3)CC[C@H]21	-4	3	8	58*[16.7 µM]	-30[16.7 µM]	-13
CC(C)(C)OC(=O)NCCCCCc1cn([C@@H](CO)C(=O)NCCCCCCCCCCC(=O)N2CCN(C(=O)OC(C)(C)C)CC2)nn1	.	15	41	31	.	-8
COc1cccc(OCCCN2CCN(S(=O)(=O)c3ccc(NC(C)=O)cc3)CC2)c1	.	.	.	63*	-5	-37
COc1ccc(S(=O)(=O)Nc2ccc(CC#N)cc2)cc1	.	.	.	.	164*	-6
CC(C)CSc1nc2c(c(=O)[nH]c(=O)n2C)n1CCc1ccccc1	71*	.	.	.	0	6
C[C@@H]1CCCCO[C@@H](CN(C)C(=O)C2CCCCC2)[C@@H](C)CN([C@H](C)CO)C(=O)c2cc(NS(=O)(=O)c3ccc(Cl)cc3)ccc2O1	31	-5	-10	-103[16.7 µM]	11[16.7 µM]	.
COc1ccc(/C=C2\Sc3ccc(C(=O)N4CCN(Cc5ccccc5)CC4)cc3N(C)C2=O)cc1OC	5	34	77*	20	.	48
COc1ccc2sc(-c3ccccc3OC)c(-c3ccc(O)cc3)c2c1	-55	2	-32	15	2	132*
CN(C)C(=O)C[C@H]1CC[C@H]2[C@H](COc3ccc(NC(=O)C4CCCC4)cc3C(=O)N2C)O1	15	-12	.	.	.	.
O=C(CC1SC(=Nc2ccc(OC(F)F)cc2)N(CCN2CCOCC2)C1=O)Nc1ccc(F)cc1F (stereo not drawn)	.	28	15	-9	-4	17
C[C@@H]1CN([C@H](C)CO)C(=O)c2cc(/C=C/c3ccccc3)cnc2O[C@@H]1CN(C)S(=O)(=O)c1ccccc1	18	-8	.	0[16.7 µM]	-12[16.7 µM]	50
CC(C)OCC(O)CN1CCC(Cc2ccccc2)CC1 (stereo not drawn)	44*	5	12	-10	-1	-7
Cc1ccc(/C=N/n2c(-c3cccnc3)n[nH]c2=S)s1	40*	.	11	-11	.	.
Cc1ccc(S(=O)(=O)Nc2ccc3c(c2)C(=O)N([C@H](C)CO)C[C@H](C)[C@@H](CN(C)C(=O)Nc2ccc(C(F)(F)F)cc2)OCCCC[C@H](C)O3)cc1	7	-3	41	8[16.7 µM]	-6[16.7 µM]	.
O=C(COc1ccccc1)Nc1ccc(S(=O)(=O)N2CCCC2)cc1	8	0	7	-3	1	116*
CCCCN(CC)S(=O)(=O)N1CCC(C(=O)NCCCN2CCOCC2)CC1	-5	3	46	.	.	.
Cc1ccc(-c2[nH]nc3c2C(c2ccsc2)C(C#N)=C(N)O3)cc1 (stereo not drawn)	18	.	.	-9	-3	8
C[C@@H]1CN([C@H](C)CO)C(=O)c2cc(NS(C)(=O)=O)ccc2O[C@@H]1CN(C)C(=O)Nc1ccc2c(c1)OCO2	-3	3	.	.	1[16.7 µM]	-20
CCCNC(=O)C(=O)Nc1ccc2c(c1)N(S(=O)(=O)c1cccs1)CCC2	-18	35	28	2	8	-20
OCCN1CCN(CC(O)COc2ccc(C34CC5CC(CC(C5)C3)C4)cc2)CC1 (stereo not drawn)	90*	33	19	12	.	.
Cc1ccc(S(=O)(=O)N2CC[C@@H]3[C@@H](CO)Nc4ccc(-c5ccccc5F)cc4[C@@H]32)cc1	-20	5	-1	.	154*[16.7 µM]	5

Screening results (PubChem BioAssay)
